# The list is not random: actives were taken first. Their share in the collection is about 4.6%.
# D1 antag = antagonists of human D1 dopamine receptor; P21728; HEK293 TREx D1 cells, calcium flux, dopamine EC80; active compounds read low; activity change, negative = inhibition, % at 10 µM; hit rate 3.2% among 360,000; AID 504652; in the data active = activity change below about -30%; also: % is scaled to controls: 0 for no effect and ±100 for the full control effect
# Target sequence (P21728 whole entry, looked up): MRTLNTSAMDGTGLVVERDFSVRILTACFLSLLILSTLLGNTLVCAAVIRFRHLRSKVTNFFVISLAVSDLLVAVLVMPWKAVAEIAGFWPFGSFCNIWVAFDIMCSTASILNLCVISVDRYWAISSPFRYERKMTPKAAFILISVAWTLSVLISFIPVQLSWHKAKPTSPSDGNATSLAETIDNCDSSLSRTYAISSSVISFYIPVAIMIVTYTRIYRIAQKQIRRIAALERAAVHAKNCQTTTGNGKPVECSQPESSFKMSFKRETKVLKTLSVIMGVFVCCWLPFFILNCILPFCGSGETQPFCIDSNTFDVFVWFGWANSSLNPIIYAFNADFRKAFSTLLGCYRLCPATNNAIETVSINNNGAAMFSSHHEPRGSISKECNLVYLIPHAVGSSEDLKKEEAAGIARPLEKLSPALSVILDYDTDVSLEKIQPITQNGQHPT
#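 Calcium flux readout: force-coupled, inducible Hek293 Trex D1 line, cells induced overnight at 30 C with tetracycline, dye-loaded 30–90 min at RT. Antagonism scored against EC80 dopamine challenge given 180 s after compound.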
# TRHR ag = TRH receptor (human) agonism; TRHR cells, calcium flux fluo-8, FDSS agonist mode; AID 493084; P34981; hit rate 0.18% among 360,000; activation, % at 2 µM; also: 0% is about no effect
#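 Agonist-mode FDSS calcium read (Ex 480/Em 530, 1 s cycles) in 1536-well TRHR cells with fluo-8 dye, after 10-cycle baseline and 23 nL compound addition; TRH at EC20 (10 nM final) added afterwards for the enhancer phase.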
# D1 agonist = activates the human D1 dopamine receptor; activation, % at 2 µM; hit rate 1% among 360,000; HEK293 T-REx D1 cells, calcium flux, agonist mode; P21728; also: 0% is about no effect
#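 Inducible HEK293 T-REx D1 cells, force-coupled to calcium signalling, were plated at 4000 cells/well with tetracycline and held overnight at 30 C. After no-wash calcium dye loading, compound-evoked calcium rise over 180 s flagged agonists.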
# D1 potentiator = human D1 dopamine receptor positive modulation. potentiation, % at 10 µM. hit rate 0.036% among 360,000. P21728. HEK293 TREx D1 cells, calcium flux, dopamine EC20 potentiation; in the data active = potentiation above about 30%; also: 0% is about no effect
# TRHR PAM = allosterically enhances the human TRH receptor; enhancement, % at 2 µM; TRHR cells, fluo-8 calcium fluorescence, EC20 TRH enhancement; hit rate 0.66% among 360,000; P34981; in the data active = enhancement above about 30%; also: 0% is about no effect
#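 Enhancer read-out: after compound pinning and an initial kinetic agonist-mode read, an EC20 of TRH (10 nM final) was injected and fluo-8 calcium signal (Ex 480/Em 530) followed at 1 s/cycle for 100 cycles in TRHR-expressing cells.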
# Active calls of the source: *; . = not tested or not shown. Rule as the data show it, unless noted: active = activation above about 30%; inactive = the rest.
SMILES,D1 antag,TRHR ag,D1 agonist,D1 potentiator,TRHR PAM
COc1ccc(OC)c(C(c2nnnn2Cc2ccccc2)N2CCC(C(N)=O)CC2)c1 (centres undefined),-45*,-1,2,-5,2
Cc1nn(-c2ccccc2)c2sc(C(=O)NC3CCCCC3)cc12,-52*,0,2,-3,-2
Cc1cc(C)c2oc(C(=O)Nc3ccc(S(=O)(=O)Nc4ncccn4)cc3)cc(=O)c2c1,-22,0,1,-2,8
COc1ccc(NC(=O)c2c(C)oc3ccc(O)c(CN4CCN(Cc5ccccc5)CC4)c23)cc1Cl,1,0,0,0,7
COc1ccccc1N1CCN(C(=O)c2cnn(-c3ccc(F)cc3F)c2C2CCNCC2)CC1,-5,-2,1,-7,5
CC(C)(C)CC(C)(C)NCC(O)COc1c(F)cc(Br)cc1F (centres undefined),7,2,39*,-8,21
C/C(=C\c1ccccc1)C(=O)c1c(C)cc(C)[nH]c1=O,21,1,-3,3,32*
COC(=O)c1ccc(-c2noc(CN(C)Cc3ccncc3C)n2)cc1,-41*,1,17,-4,-1
COc1ccc(NC(=O)CCC(=O)N/N=C/c2ccncc2)cc1,-64*,1,2,-5,1
COC(=O)c1cc(S(=O)(=O)N2CCN(c3ccc(C(C)=O)cc3)CC2)c[nH]1,-32*,0,5,1,2
CC(C)(C)c1ccc(OCCC(=O)OCC(=O)NC2CCCCC2)cc1,-44*,0,4,-2,-3
COc1ccc(N2CCN(c3ncccc3C#N)CC2)cc1,6,0,1,0,4
O=Cc1ccc(-c2ccc(F)cc2)o1,-3,0,0,8,5
Cc1noc(Cn2c(=O)c3ccccc3n(CC(=O)Nc3ccc(F)cc3F)c2=O)n1,-9,0,-1,-1,0
O=C(O)c1ccc(S(=O)(=O)N[C@H](Cc2ccc(C(F)(F)F)cc2)C(=O)O)cc1,-7,0,0,-7,-14
CCOc1ccccc1CNC(=O)CCc1cn(Cc2ccc(Cl)cc2)c2ccccc12,1,1,10,-5,4
Cc1ccc(-n2nc(C)c3c(C(=O)O)cc(C)nc32)cc1,-50*,0,0,-5,4
Oc1ccc(NCc2ccccc2OCc2ccc(Cl)cc2)cc1,-3,0,0,-3,47*
CCOC(=O)c1c(NC(=O)CSc2nc3ccc(C)cc3[nH]2)sc2c1CC(C)(C)NC2(C)C,11,2,48*,1,0
Cc1cc(N2CCCC2)ccc1/C=C1/C(=O)N(C)C(=S)N1C,4,11,36*,-4,-7
C/C(=N\Nc1ccc([N+](=O)[O-])cc1)c1cc2ccccc2o1,-30*,17,59*,-12,9
COc1cc2c(cc1OC)[C@H](Cc1ccc(O)cc1)NCC2,-20,0,1,-8,7
CCCN1CCN(CCNC(=O)Nc2cc(OC)cc(OC)c2)CC1,3,1,0,3,3
COc1ccc(CCNC(=O)Cc2c(C)c3cc4c(C(C)(C)C)coc4c(C)c3oc2=O)cc1,-6,0,1,1,-1
COC(=O)c1ccc(NC(=O)CSc2nc(=O)n(Cc3ccco3)c3c2CCC3)cc1,.,1,4,-4,9
SMILES,D1 antag,TRHR ag,D1 agonist,D1 potentiator,TRHR PAM
COc1ccc(OC)c(C=Nc2ccccc2-c2nc3ccccc3[nH]2)c1,-1,-1,-1,3,-5
Cc1nc(-c2ccccn2)nc(N2CCOCC2)c1Cl,-43*,1,4,1,-3
O=C(O)c1ccc(CS(=O)c2cccc(C(F)(F)F)c2)o1 (centres undefined),-32*,0,9,-1,3
COC(=O)c1c(NC(=O)c2ccco2)sc2c1CCN(C(C)C)C2,-17,22,33*,0,-4
Cc1cc(C)c(NC(=O)CN2CCN(C)CC2)c(C)c1,-4,-1,1,.,32*
Nc1c(C(=O)NCc2ccccc2)nnn1Cc1cccc(Br)c1,2,0,2,-1,0
Cc1ccc(-c2c(C(=O)N3CCN(c4cc(Cl)ccc4C)CC3)oc(=O)c3ccccc23)cc1,6,0,1,7,-2
CCOC(=O)c1oc2ccccc2c1NC(=O)c1ccccc1OC,58,0,4,14,0
COc1ccc(NCc2cc3cc4c(cc3n(CC(=O)Nc3ccccc3)c2=O)OCO4)cc1,-1,-1,134*,4,2
CCCNC(=O)c1cnc2sc(N3CCCCCC3)nn2c1=O,-11,0,1,-5,-4
CCc1cccc(NC(=O)C(CC(C)C)NS(=O)(=O)c2ccc3c(c2)oc(=O)n3C)c1 (centres undefined),-1,0,2,0,4
COc1ccc(CCNC(=O)c2nc(-c3ccc(Cl)cc3)n3c2CCCCC3)c(OC)c1,13,0,6,-2,-11
CCC(=O)N/C=C/n1cnc2cc(C(F)(F)F)ccc21,-23,1,6,-5,-9
CCc1ccccc1N(C)C(=O)c1nn(-c2ccc(OC)cc2)c(=O)c2c1c1ccccc1n2C,6,-1,5,0,2
CC(C)C(=O)N1c2nc(-c3ccco3)nn2C2(CCCCC2)[C@@H]2CCCC[C@@H]21,-2,-2,2,0,3
Cc1cccc(C)c1OCCn1c(C2CC(=O)N(Cc3ccc(F)cc3)C2)nc2ccccc21 (centres undefined),3,-1,5,-3,-1
COc1cccc(CC(=O)OC(C)C(=O)Nc2ccc(Cl)cn2)c1 (centres undefined),-35*,-1,4,-2,-5
O=C(Cn1c(=O)oc2cc(S(=O)(=O)N3CCCCC3)ccc21)NCc1ccc(F)cc1,-37*,0,41*,-4,5
Cc1ccc(NC(=O)Cn2c(=O)n(CC3CCC(C(=O)NC(C)C)CC3)c(=O)c3sccc32)cc1 (centres undefined),-44*,0,2,-5,-2
O=S(=O)(NCc1cccs1)c1ccc(Br)cc1,-33*,0,4,-3,4
Cc1[nH]c2ccccc2c1/C=N/NC(=O)c1cccc(F)c1,-66*,0,1,-2,25
CCCCCn1c(-c2ccc(OC)c(OC)c2)nc2ccccc21,-47*,-1,57*,-3,5
CCn1c(COc2ccccc2C)nc2ccccc21,-23,0,-1,-7,1
COc1ccc(Nc2nc(-c3cccs3)cs2)c(OC)c1,10,0,3,-10,2

# Screening results (PubChem BioAssay)
